In PubChem BioAssay AID1347416 (National Center for Advancing Translational Sciences (NCATS), 2020):
The campaign covered roughly 4,100 compounds. About 1,600 (39%) were called active. Inconclusive results (about 25%) are left out. Calls come from the whole dose curve; as a rule, active = well fitted inhibition curve with a large enough effect; inconclusive = small, poorly fitted or top-dose-only effect; inactive = no such curve, though single readings can be large or run the other way. This is one part of the list.

Assay: qHTS Validation assay for Inhibitors of Plasmodium falciparum Dd2 growth in vitro; note: nearly all actives have a fitted effect of over 70% in size
Conditions: P. falciparum Dd2 in RBCs, SYBR Green growth, 72 h; series mostly up to 28.7 µM; activity change, negative = inhibition: at the top concentration
How it was run: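 P. falciparum Dd2-infected red blood cells (2.5% hematocrit, 0.3% parasitemia) grown 72 h at 37 °C under 5% O2 with compounds in a titration, 29 uM to 0.5 nM final. Growth read as SYBR Green-1 fluorescence after ~16 h lysis; artesunate 300 nM as positive control.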
% is set by controls: 0 for no effect and ±100 for the full control effect; potency is the fitted concentration of half-maximal effect.

Row | Compound | activity change, negative = inhibition | Potency
1 | O=c1c(-c2ccccc2)n[nH]c2ccccc12 | 35% (inactive) | 
2 | CC(Oc1ccccc1)C(=O)Nc1cnc(-c2cccc(Cl)c2)nc1 (centres undefined) | -22.4% (inactive) | 
3 | COc1cc(NC(=O)Cn2c(=O)n(CC3CCC(C(=O)NCCc4ccccc4)CC3)c(=O)c3ccccc32)cc(OC)c1 (centres undefined) |  | 5.96 µM (active)
4 | Fc1cc(F)cc(CNc2ncncc2-c2nc(-c3ccccc3)no2)c1 | 0% (inactive) | 
5 | O=C1NCCCCCCN(Cc2ccncc2)[C@@H]2CN(C(=O)NC3CCCCC3)CC[C@@H]12 | 5.81% (inactive) | 
6 | CCOC(=O)c1cc(C)n(CC2CCC(C(=O)Nc3cccc(Cl)c3)CC2)c1C (centres undefined) |  | 8.41 µM (active)
7 | O[C@]1(c2ccccc2)CCN(Cc2ccco2)C[C@H]1N1CCCC1 |  | 8.41 µM (active)
8 | CC(C)Oc1ccc2c(NC(=O)c3ccn(C)n3)nn(CC(F)(F)F)c2c1 | 22.3% (inactive) | 
9 | COc1ccc([C@@H]2CN(C(=O)CCc3c(C)noc3C)C[C@H]2N(C)C)cc1 | 4.96% (inactive) | 
10 | CCC(C)NC(=O)C1CCC(CNS(=O)(=O)c2cccc3nsnc23)CC1 (centres undefined) | 27.7% (inactive) | 
11 | CC(=O)Nc1nc2ccccc2n1Cc1ccc(Cl)cc1 |  | 8.41 µM (active)
12 | Cc1cn2nc(C(=O)Nc3ccc(N(C)C)cc3)cc2c(N(C)Cc2ccccc2)n1 |  | 15 µM (active)
13 | CCC(C)NC(=O)N1CC(c2nc(CCOCC3CCOCC3)no2)C1 (centres undefined) | 22.5% (inactive) | 
14 | O=C(Nc1ccc(-c2csc(Nc3ccccc3)n2)cc1)c1cc([N+](=O)[O-])cc(C(F)(F)F)c1 |  | 2.11 µM (active)
15 | COc1cccc(Nc2ccc3c(n2)C(C)(C(=O)NC2CCN(C)CC2)CN(C)C3)c1 (centres undefined) |  | 17.2 µM (active)
16 | Cc1nc2sc(C(=O)Nc3ccc(F)cc3)c(N)c2c(-c2ccc(Br)cc2)c1C(=O)Nc1ccc(Cl)cc1 |  | 8.41 µM (active)
17 | Cc1ccc(-n2c(C)cc(C(=O)OCC(=O)N(C)C3CCS(=O)(=O)C3)c2C)cc1 (centres undefined) |  | 4.73 µM (active)
18 | Nc1cc(Cl)ccc1N1CCCC1 | 25.9% (inactive) | 
19 | Cn1cc(-c2ccccc2Oc2ccccc2)c2nc(CN3CCOCC3)cn2c1=O | -9.15% [at 43.1 µM] (inactive) | 
20 | COc1cccc(NC(=O)c2ccc(NCCCN3CCC(C)CC3)c([N+](=O)[O-])c2)c1 |  | 7.5 µM (active)

Row | Compound | activity change, negative = inhibition | Potency
21 | COc1ccc(NC(=O)c2cccc3c2CCN3C(=O)Nc2ccc(F)cc2)c(C)c1 | -18.7% (inactive) | 
22 | CCN(CC)C(=O)[C@@H]1CCCN1[C@H](Cc1ccccc1)C(=O)NC | 14.1% [at 43.1 µM] (inactive) | 
23 | N/C(=N\OC(=O)c1cccc(F)c1)c1ccccn1 | -27.5% (inactive) | 
24 | CCOc1ccccc1C(=O)N1CC(=O)Nc2ccc(Cl)cc2C1c1ccccc1 (centres undefined) |  | 9.44 µM (active)
25 | COc1ccc(-c2cc(C(F)(F)F)nc(SCCC(=O)Nc3cc(C)ccc3O)n2)cc1 |  | 1.88 µM (active)
26 | Cc1ccc(Nc2cc(C)nn2-c2nc(C)cc(C)n2)cc1 |  | 6.68 µM (active)
27 | CC(C(=O)N1CCCN(c2cc(-c3ccc(Cl)cc3)[nH]n2)CC1)c1ccccc1 (centres undefined) | -15.7% (inactive) | 
28 | Cc1ccc(-c2ccc(=O)n(CC(=O)Nc3ccc(C(C)C)cc3)n2)cc1 | 20.7% (inactive) | 
29 | Cc1ccc(CNCC(O)(c2ccccc2)c2ccc(Cl)cc2)cc1 (centres undefined) |  | 2.99 µM (active)
30 | Nc1nc(N)c2c(ccc3nccc32)[nH]1 | 7.51% (inactive) | 
31 | Cc1cc(N)c2cc(NC(=O)/C=C/c3ccccc3Cl)ccc2n1 |  | 1.88 µM (active)
32 | CC(=O)Nc1ccc(NS(=O)(=O)c2cc(Br)cc3c2N(C(=O)C2CC2)CC3)cc1 | 25.6% (inactive) | 
33 | CCOc1ccc(C2=C(C(C)=O)Sc3nnc(C)n3N2C(C)=O)cc1 |  | 5.31 µM (active)
34 | C=CCN(Cc1ccccc1OCC)C(=O)c1ccc(N(C)S(C)(=O)=O)cc1 | 4.22% (inactive) | 
35 | CCN(CC)CCNC(=O)C1CCCN(S(=O)(=O)c2ccccc2)CCC(=O)NCC1 (centres undefined) | 5.63% (inactive) | 
36 | CN(C)CCNC(=O)c1nc2nc(-c3ccccc3)c(-c3cccc(F)c3)cc2n1C |  | 19.3 µM (active)
37 | NCCn1cc(C(=O)N2CCCC(c3[nH]ncc3Cc3ccccc3)C2)nn1 (centres undefined) | 35.2% (inactive) | 
38 | COc1ccc2nc(N3CCN(C(=O)c4ccc([N+](=O)[O-])o4)CC3)sc2c1 |  | 4.73 µM (active)
39 | Cc1cccc(C(=O)NCCc2ncc(C)n2C2CC2)c1 | -5.93% (inactive) | 
40 | Cc1ccc(-c2cc(C(F)(F)F)n3ncc(C(=O)N4CCCCC4c4cccnc4)c3n2)cc1 (centres undefined) |  | 1.88 µM (active)

Row | Compound | activity change, negative = inhibition | Potency
41 | CC(C)Cc1nc2nccc(-c3cccs3)n2n1 | 4.53% (inactive) | 
42 | COc1cc(OC)cc(-c2cc3nc4c(c(N5CCN(c6ncccn6)CC5)n3n2)CCCC4)c1 |  | 4.22 µM (active)
43 | O=C(c1ccccc1F)N1CCC2(CC1)COc1ccccc1CN2 |  | 4.33 µM (active)
44 | COc1ccc(C(=O)NCc2nnc3c(-c4nc(C(C)C)no4)cccn23)cc1F | -19.9% (inactive) | 
45 | Cc1ccnc2nc(C(=O)Nc3cc(Cl)ccc3N3CCOCC3)nn12 |  | 4.73 µM (active)
46 | Cc1ccc(NC2=C(c3ccc(C(F)(F)F)cc3)C(=O)c3ccccc32)cc1C |  | 2.11 µM (active)
47 | CC1Cc2nc(SCC(=O)Nc3ccc4c(c3)OCO4)n(-c3ccc(F)cc3)c(=O)c2S1 (centres undefined) |  | 2.99 µM (active)
48 | CC1CCc2cc(F)ccc2N1C(=O)CSc1nnc2c(n1)[nH]c1ccc(F)cc12 (centres undefined) |  | 8.41 µM (active)
49 | O=C(CCl)N(c1ccccc1)c1c[nH]c2ccccc12 |  | 2.11 µM (active)
50 | COc1ccc(N2CCN(Cc3cc4c(cc3O)CCC4)CC2)cc1 |  | 16.8 µM (active)
51 | COc1ccccc1-c1nnc(C2CCN(C(=O)c3ccc(Cl)cc3)CC2)o1 | 45% (inactive) | 
52 | COCCNC(=O)c1nc(-c2ccc([S+](C)(=O)[O-])cc2)c2ccccn12 | -0.0535% (inactive) | 
53 | O=C(Nc1nccs1)C1c2ccccc2C(=O)N(C2CCCC2)C12CCCC2 (centres undefined) |  | 4.22 µM (active)
54 | Cc1nc(C)c(C(=O)N2CC(Oc3ccc(-c4noc(-c5ccccc5)n4)cc3)C2)s1 | -25.7% (inactive) | 
55 | Cc1ccccc1C(=O)N1CCC2(CC1)NC(=O)N(c1ccc(F)cc1)N2 | -26.7% (inactive) | 
56 | Cc1ccc(CN2CCc3nc(C(=O)Nc4cccnc4)oc3CC2)cc1 | -9.16% [at 43.1 µM] (inactive) | 
57 | CC1=C[C@@H](CNC(=O)c2cnccn2)[C@H](C(C)C)C[C@H]1Cc1nc2ccc(F)cc2[nH]1 | -19% [at 43.1 µM] (inactive) | 
58 | C#CCN1c2ccccc2Sc2cccnc21 |  | 6.68 µM (active)
59 | Cc1ccc(Nc2nnc(SCC(=O)c3ccc(O)cc3O)s2)cc1 | -5.84% (inactive) | 
